Rows were chosen to be rich in hits. Some 19% of all compounds tested hit in one or more screens of this group.
DT40 TDP1 no CPT = qHTS for Inhibitors of human tyrosyl-DNA phosphodiesterase 1 (TDP1): qHTS in cells in absence of CPT. DT40 Tdp1-/- hTDP1 cells, no CPT, ATP luminescence, 48 h. Potency, µM (series often up to 46.2 µM), usual class: inhibitors. 420,000 compounds, 15% hits. AID 686978, 2013; further: nearly all actives have a fitted effect of over 55% in size
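Chicken DT40 Tdp1-/- cells complemented with human TDP1, screened without camptothecin (DMSO vehicle only), 400 cells/well. Compounds pin-transferred, cells incubated at 37 °C for at least 48 hr. Growth read as ATP-dependent luminescence (CellTiter-Glo, 30 min at RT).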
HT1080 IDH1KD tx = HT-1080 IDH1 knockdown cell toxicity (counter line); HT-1080 IDH1 knockdown viability, ATP luminescence, 48 h; Potency, µM (titrated, usually from 46.1 µM), hits mostly cytotoxic; 360,000 compounds, 2% hits; AID 686971
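CellTiter-Glo luminescence after 48 h compound exposure at 37 degrees C of IDH1-knockdown HT-1080 cells in 5% FBS RPMI. %Activity scaled between DMSO wells and cell-free media wells, with curves fitted and assigned curve classes.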
TDP1 cell CPT = growth inhibition of DT40 Tdp1-/-;hTDP1 cells with camptothecin (screen for TDP1 inhibitors). chicken DT40 Tdp1-/-;hTDP1 cells + 20 nM CPT, ATP luminescence, 48 h. Potency, µM (highest dose often 46.2 µM), hits mostly inhibitors. 420,000 compounds, 12% hits. AID 686979; further: nearly all actives have a fitted effect of over 55% in size
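Cell growth measured by CellTiter-Glo luminescence after a minimum 48 h, 37 C compound exposure with 20 nM CPT in Tdp1-knockout DT40 cells stably expressing hTDP1, seeded 400/well; qHTS titration format.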
uPA generation = blocks generation of uPA at the cell surface. 330,000 compounds, 0.31% hits. cell surface uPA generation assay, qHTS. Potency, µM (top dose mostly 38.3 µM), most hits filed as inhibitors; active means well fitted inhibition curve with a large enough effect; inconclusive means small, poorly fitted or top-dose-only effect; inactive means no such curve, though single readings can be large or run the other way; tested in mouse RAW 264.7 cells; further: nearly all actives have a fitted effect of over 55% in size
IL-1B inflam inh = inhibitors of inflammasome signaling (IL-1 beta secretion) | THP-1 LPS/ATP IL-1B secretion, AlphaLISA, 16 h; hits give low values | activity change, % at 57.5 µM | 360,000 compounds, 4.7% hits | AID 743279; in the data active means activity change below about -50%; inconclusive means mostly about -30% to -49%
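Secreted IL-1B measured by AlphaLISA bead assay after 16 h compound exposure of THP-1 cells; compounds (final up to 57.5 uM) added 1 h before LPS (250 ng/mL) and ATP (1.25 mM) stimulation; lower signal means less secretion.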
HT1080NT lethal = kills 2HG-producing HT-1080-NT fibrosarcoma cells; HT-1080-NT fibrosarcoma viability, CellTiter-Glo ATP luminescence, 48 h; Potency, µM (doses to about 46.1 µM), most hits filed as cytotoxic; 360,000 compounds, 1.6% hits; AID 686970;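 further: NT is the 2HG producing partner of a matched IDH1 knockdown line; nearly all actives have a fitted effect of over 55% in size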
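HT-1080-NT fibrosarcoma cells (2HG-overproducing), 750 cells/well in RPMI with 5% FBS, dosed after 2 h and incubated 48 h at 37C. CellTiter-Glo luminescence normalized to DMSO and no-cell wells; concentration-response curves fitted and classed.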
Numbers stand for hits; - = inactive; ? = inconclusive; . = no result given. Unless noted, the call rests on the fitted dose curve; in most records, active means well fitted curve in the direction sought with a large enough effect; inconclusive means small, poorly fitted or top-dose-only effect, or another doubt; inactive means no such curve, though single readings can be large; an effect the other way counts as inactive or inconclusive.

SMILES | DT40 TDP1 no CPT | HT1080 IDH1KD tx | TDP1 cell CPT | uPA generation | IL-1B inflam inh | HT1080NT lethal
COC(=O)C1=C(c2ccc(S(C)(=O)=O)cc2)C[C@@H]2CC[C@H]1N2C(=O)N1CCOCC1 | - | - | - | - | - | -
CC(C)(C)n1nnnc1C(C1CC1)N1CCC(n2c(=O)[nH]c3ccccc32)CC1 (stereo not given) | ? | - | ? | . | - | ?
CC1=CC(=O)OC2CC3OC4C[C@@H](C)C5OC6CC7O[C@]8(C)C/C=C\C9OC%10CC%11OC(CC(C)C%12OCCO%12)CC(O)[C@]%11(C)OC%10CC9OC8C[C@]7(C)O[C@]6(C)CCC5OC4C[C@]3(C)OC12 (stereo not given in full) | ? | - | 29µM | - | - | -
COC(=O)C1=C(c2ccc(F)cc2OCc2ccccc2)C[C@@H]2CC[C@H]1N2C(=O)NCCCc1ccccc1 | ? | - | 25.9µM | ? | - | -
Cc1ccc(NC(=O)N(Cc2ccc3c(c2)OCO3)C2CCN(Cc3ccccc3)CC2)cc1C | 29.1µM | . | ? | . | . | .
NC(Cc1ccc(C(F)(F)F)cc1)c1csc(Nc2nncc3ccccc23)n1 (stereo not given) | 20.6µM | ? | 13µM | . | -66.5 | ?
CCCC1(CC(C)CC)C(=O)NC(=O)NC1=O (stereo not given) | - | - | - | . | - | -
COc1ccc(-n2c(/C=C3/C(=O)Nc4ccccc43)nc3ccccc3c2=O)cc1 | ? | - | - | - | - | -
[Cl-].[Cl-].[Hg+2] | 0.335µM | . | 0.75µM | . | . | .
CC(=O)OC1(c2ccccc2)CCN(C2CCCCC2)CC1C (stereo not given) | ? | - | - | - | - | -
O[C@@H]1CCCN2CCc3c([nH]c4ccccc34)[C@H]12 | ? | - | 14.6µM | - | - | -
Cc1ccc(Cl)cc1NC(=O)N(Cc1ccc2c(c1)OCO2)C1CCN(Cc2ccccc2)CC1 | 13µM | . | ? | . | . | .
C=CCn1c(O)c(C(CC)=NCCCO)c(=O)[nH]c1=O | 8.2µM | - | - | - | - | -
CCOc1ccc(CCNC(=O)c2cc3c(-c4cccc(OC)c4)nn(C)c3s2)cc1OCC | 18µM | . | ? | . | . | .
C=CCn1c(O)c(C(C)=NC(C)c2ccccc2)c(=O)[nH]c1=O (stereo not given) | 16.4µM | - | ? | - | - | -
COC(=O)C1(F)C(=O)NC(=O)NC1O (stereo not given) | - | - | - | . | . | -
COC(=O)C1=C(C)NC(=S)NC1c1ccc(N(CCCl)CCCl)cc1Cl (stereo not given) | 20.6µM | - | 9.2µM | - | - | -
Cn1c(=O)oc2cc(S(=O)(=O)NCCN3CCN(c4ccccc4)CC3)ccc21 | - | - | ? | - | - | -
C[C@]1(O)CCC2C3CC[C@H]4C[C@@H](OC(=O)CNC(=O)CN)CC[C@]4(C)C3CC[C@@]21C (stereo not given in full) | ? | - | ? | - | - | -
CC(C)C(C)(NC(=O)c1cccn(Cc2ccc3c(c2)OC(F)(F)O3)c1=O)C(N)=O (stereo not given) | - | - | - | - | - | -
CSCCC(c1nnnn1C1CCCC1)N1CCC(n2c(=O)[nH]c3ccccc32)CC1 (stereo not given) | 23µM | - | ? | . | - | -
COP(N)(=O)SC (stereo not given) | - | . | - | . | . | .
CNc1ccc2oc(C[C@@H]3OC4(CC[C@@H]3C)O[C@H]([C@@H](C)C(=O)c3ccc[nH]3)[C@H](C)C[C@H]4C)nc2c1C(=O)O (stereo not given in full) | 4.61µM | . | 2.31µM | . | . | .
COc1ccc(C)cc1NC(=O)N(Cc1ccc2c(c1)OCO2)C1CCN(Cc2ccccc2)CC1 | 5.17µM | . | ? | . | . | .
CNC(=O)Oc1cccc(-c2cn3cc(Cl)ccc3n2)c1 | ? | - | - | ? | - | -
SMILES | DT40 TDP1 no CPT | HT1080 IDH1KD tx | TDP1 cell CPT | uPA generation | IL-1B inflam inh | HT1080NT lethal
COc1cc([N+](=O)[O-])c2nc(C)ccc2c1[N+](=O)[O-] | 10.3µM | ? | 9.2µM | - | - | ?
FC(F)(F)c1ccccc1N1CC1c1ccncc1 (stereo not given) | - | - | - | - | - | -
COc1ccc(-n2c(/C=C/c3ccc(O)c(O)c3)nc3ccccc3c2=O)cc1 | 18.4µM | - | ? | - | ? | -
Cc1ccc(NC(=O)Nc2ccc3nc(N4CCN(C)CC4)cc(C)c3c2)cc1F | 4.11µM | . | 5.17µM | . | . | .
CSCCC(c1nnnn1C1CCCCC1)N1CCC2(CC1)C(=O)NCN2c1ccccc1 (stereo not given) | ? | - | ? | . | - | -
Cc1cc(N2CCCCC2)nc2ccc(NC(=O)/C=C/c3ccc(OC(C)C)cc3)cc12 | 7.31µM | . | 9.2µM | . | . | .
COC(=O)C1=C(c2ccc(F)cc2OCc2ccccc2)C[C@@H]2CC[C@H]1N2C(=O)NC1Cc2ccccc2C1 | 25.9µM | - | ? | ? | - | -
CO[C@H]1C[C@H](O[C@H]2[C@H](C)O[C@@H](O[C@@H]3/C(C)=C/C[C@@H]4C[C@@H](C[C@]5(C=C[C@H](C)[C@@H](C6CCCCC6)O5)O4)OC(=O)[C@@H]4C=C(C)[C@@H](O)[C@H]5OC/C(=C\C=C\[C@@H]3C)[C@]54O)C[C@@H]2OC)O[C@@H](C)[C@@H]1O | 4.7µM | . | 2.7µM | . | . | .
Cc1ccc2c(C)c3ccc4ccccc4c3c[n+]2c1 | 4.61µM | 23.1µM | 3.66µM | - | -65.6 | -
